Assay outcomes (PubChem)
ELG1 DNA repair – ELG1-dependent DNA repair inhibition; 330,000 tested, 2.3% active; Potency, µM (top dose mostly 46.1 µM), actives largely listed as inhibitors; HEK293T ELG1-luciferase reporter, luminescence, 16 h; DNA damage induced by 5-fluorouridine; AID 504467; note: nearly all actives have a fitted effect of over 55% in size
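5-Fluorouridine DNA damage + compound/DMSO, 2,000 cells/well, 16 h, 37 °C/5% CO2. ONE-Glo, 30 min RT, luminescence. Readout = decrease in reporter signal.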
SMN2 splice up – SMN2 splice variant enhancement. HEK293 SMN2-luciferase splicing reporter, luminescence, 30-36 h. Potency, µM (titrated, usually from 46.1 µM), most hits filed as activators. 210,000 tested, 2.8% active. AID 1458; note: nearly all actives have a fitted effect of over 55% in size
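HEK293 cells carry an SMN2 […]–luciferase reporter in which exon 7 inclusion puts luciferase in frame. Cells were plated 10-12 h before compound addition, then incubated 30-36 h at 37C. ONE-Glo luminescence was read; sodium butyrate at 4.5 mM final served as control.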
FLuc modulator – counter-screen for miR-21 project: firefly luciferase inhibitors or activators. P08659. purified FLuc, Km substrates, luminescence inhibition. Potency, µM (doses to about 57.5 µM), actives largely listed as inhibitors. 360,000 tested, 6.9% active. AID 588342; note: nearly all actives have a fitted effect of over 55% in size
Target sequence (P08659 whole entry, looked up): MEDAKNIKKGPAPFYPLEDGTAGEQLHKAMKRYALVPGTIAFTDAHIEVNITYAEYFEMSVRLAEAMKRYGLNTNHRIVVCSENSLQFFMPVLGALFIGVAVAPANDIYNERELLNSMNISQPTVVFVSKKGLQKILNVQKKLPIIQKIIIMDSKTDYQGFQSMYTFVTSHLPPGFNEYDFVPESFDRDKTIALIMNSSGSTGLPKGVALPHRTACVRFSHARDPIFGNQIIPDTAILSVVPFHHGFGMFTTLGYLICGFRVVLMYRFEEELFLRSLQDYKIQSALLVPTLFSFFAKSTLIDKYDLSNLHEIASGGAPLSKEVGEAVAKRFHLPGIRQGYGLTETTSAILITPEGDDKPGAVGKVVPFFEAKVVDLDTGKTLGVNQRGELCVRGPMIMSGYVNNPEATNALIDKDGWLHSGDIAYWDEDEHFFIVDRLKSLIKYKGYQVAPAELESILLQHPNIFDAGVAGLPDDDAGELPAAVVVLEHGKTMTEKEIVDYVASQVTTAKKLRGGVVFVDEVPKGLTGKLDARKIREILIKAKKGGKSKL
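Biochemical qHTS of compounds, final roughly 60 µM downward over six points, against 10 nM purified firefly luciferase using Km concentrations of substrates (10 uM D-luciferin, 10 uM ATP) in Tris acetate pH 7.5 buffer; luminescence output.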
NPC1 prom act – activators of NPC1 promoter; Huh7 NPC1 promoter luciferase reporter, 24 h; Potency, µM (titrated, usually from 9.22 µM), usual class: activators; 320,000 tested, 2.4% active; note: nearly all actives have a fitted effect of over 60% in size
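Compounds in DMSO were transferred onto Huh7 NPC1-luciferase reporter cells pre-incubated 2 h; after 24 h at 37 °C, Amplite reagent was dispensed and luminescence recorded 10 min later.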
Rab9 prom act – activates the Rab9 promoter. Huh7 Rab9 promoter-luciferase reporter, luminescence, 24 h. Potency, µM (highest dose often 9.22 µM), usual class: activators. 320,000 tested, 2.8% active. AID 485297; note: nearly all actives have a fitted effect of over 60% in size
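Huh7 reporter line, Rab9 promoter upstream of luciferase. Compound exposure 24 h at 37 °C in reduced-serum medium with 10% FBS. Read-out: luminescence.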
ELG1 genotox – induces genotoxicity in HEK293T cells with luciferase-tagged ELG1; HEK293T ELG1-luciferase reporter, luminescence, 16 h; Potency, µM (series often up to 46 µM), usual class: activators; AID 504466; 330,000 tested, 1.3% active; note: nearly all actives have a fitted effect of over 60% in size
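Screening used a luciferase reporter fused to human ELG1 in HEK293T cells. Luminescence was read on a CCD plate imager after 16 hr exposure and 30 min ONE-Glo incubation.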
ELG1 FLuc counter – luciferase inhibition in cell-free luciferin readout for ELG1 hits; AID 624247; Potency, µM (titrated, usually from 46.1 µM), usual class: inhibitors; shares compounds with ELG1 DNA repair; cell-free firefly luciferase luminescence counter-screen, ViewLux; 350 tested, 3% active
ELG1-Luc inh – human ELG1 repair inhibition, luciferase-tagged ELG1 confirmation | shares compounds with ELG1 DNA repair | 670 tested, 68% active | HEK293T ELG1-luciferase levels, luminescence; cells co-treated with 5-fluorouridine | AID 624248 | Potency, µM (doses to about 46.1 µM), hits mostly inhibitors; note: nearly all actives have a fitted effect of over 55% in size
ELG1-Luc MMS – inhibits ELG1-dependent repair under MMS stimulation in HEK293T cells | Potency, µM (highest dose often 46.1 µM), usual class: inhibitors | HEK293T luciferase-tagged ELG1 level, MMS stimulated | 670 tested, 53% active | shares compounds with ELG1 DNA repair; note: nearly all actives have a fitted effect of over 60% in size
ELG1 5-FU – confirmation of ELG1 repair inhibitors: viability with 5FU; shares compounds with ELG1 DNA repair; cell viability with 5-FU, ELG1-dependent repair; Potency, µM (titrated, usually from 46.1 µM), most hits filed as cytotoxic; 670 tested, under 10 active;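 note: ELG1-luc HEK293T cells cotreated with 5-fluorouridine at 10 µM final; viability measured 16 h after compound addition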
ELG1 MMS viab – confirmation of ELG1 repair inhibitors: viability with MMS. Cell viability with MMS, ELG1-dependent DNA repair. shares compounds with ELG1 DNA repair. 670 tested, 33% active. AID 624251. Potency, µM (doses to about 46.1 µM), actives largely listed as cytotoxic;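 note: ELG1-luc HEK293T cells co-treated with 10 µM MMS; viability read 16 h after compound addition; nearly all actives have a fitted effect of over 60% in size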
Cell viab unstim – affects unstimulated cell viability, ELG1 hit counter-screen | shares compounds with ELG1 DNA repair | cell viability counter-screen, unstimulated, luminescence | Potency, µM (doses to about 45.9 µM), hits mostly cytotoxic | 900 tested, 8% active | AID 624252;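 note: compound exposure lasted 16 hours before reading; nearly all actives have a fitted effect of over 55% in size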
FLuc biochem – inhibits purified firefly luciferase, counter-screen for ELG1 hits | shares compounds with ELG1 DNA repair | purified firefly luciferase, luminescence counter-screen | Potency, µM (titrated, usually from 57.5 µM), actives largely listed as inhibitors | 350 tested, 10% active | AID 624253
Numbers stand for hits. Most compounds without a hit are left out; they make up all but 9.3% or so of the library. Calls come from the whole dose curve; as a rule, active = well fitted curve in the direction sought with a large enough effect; inconclusive = small, poorly fitted or top-dose-only effect, or another doubt; inactive = no such curve, though single readings can be large; an effect the other way counts as inactive or inconclusive.

Screening CN(C)c1ccc(C(=O)OCC(=O)c2ccc[nH]2)cc1 returned ELG1 DNA repair inconclusive, ELG1 genotox 16.4µM and Cell viab unstim inactive.
For O=C(OCn1nnc2ccccc2c1=O)C1COc2ccccc2O1 (stereo unspecified) the results were ELG1 DNA repair inactive, SMN2 splice up inactive, FLuc modulator inactive, NPC1 prom act inactive, Rab9 prom act inactive and ELG1 genotox inactive.
O=C(NCc1cccs1)c1cc(-c2ccccc2)on1 was read as ELG1 DNA repair inconclusive, SMN2 splice up 25µM, FLuc modulator inconclusive, NPC1 prom act 2.5µM, Rab9 prom act 2.5µM, ELG1 genotox 7.3µM, ELG1 FLuc counter inactive, Cell viab unstim inactive and FLuc biochem inconclusive.
CCN(NC(=O)C(O)(c1ccc(F)cc1)c1ccc(F)cc1)C(=O)c1ccccc1 was read as ELG1 DNA repair inactive, SMN2 splice up inactive, FLuc modulator inactive, NPC1 prom act inactive, Rab9 prom act inactive and ELG1 genotox inactive.
For CC(=O)NC12CC3CC(C1)CC(C(=O)OCC(=O)c1cc(C)n(C)c1C)(C3)C2 the results were ELG1 DNA repair inconclusive, ELG1 genotox inconclusive and Cell viab unstim inactive.
`COc1ccc(CC(=O)NCc2nc3cccnc3n2Cc2ccccc2)cc1` gave FLuc modulator inactive.
`COc1cccc(NS(=O)(=O)c2ccc3c(c2)CCN3C(C)=O)c1` gave ELG1 DNA repair 2.1µM, FLuc modulator inactive, NPC1 prom act inactive, Rab9 prom act inactive, ELG1 genotox inactive, ELG1-Luc inh inconclusive, ELG1-Luc MMS 6.3µM, ELG1 5-FU inactive, ELG1 MMS viab 4.4µM and Cell viab unstim inconclusive.
`CC(NC(=O)c1ccccc1NC(=O)CN1CCN(c2ccccc2O)CC1)c1ccccc1` (stereo unspecified) gave ELG1 DNA repair 2.31µM, FLuc modulator inactive, NPC1 prom act inactive, Rab9 prom act inactive, ELG1 genotox inactive, ELG1-Luc inh 5.6µM, ELG1-Luc MMS inconclusive, ELG1 5-FU inconclusive, ELG1 MMS viab inconclusive and Cell viab unstim inactive.
`CCOc1cc(/C=N\Nc2nc(Nc3ccccc3)nc(N3CCOCC3)n2)ccc1OC(=O)c1ccco1` gave ELG1 DNA repair 2.3µM, SMN2 splice up inactive, FLuc modulator inconclusive, NPC1 prom act inactive, Rab9 prom act inactive, ELG1 genotox inactive, ELG1-Luc inh 1.6µM, ELG1-Luc MMS inconclusive, ELG1 5-FU inconclusive, ELG1 MMS viab inconclusive and Cell viab unstim inconclusive.
Clc1cccc(Cl)c1CSc1cc2c(nn1)-c1ccccc1CC2 was read as ELG1 DNA repair inconclusive, SMN2 splice up inactive, FLuc modulator inconclusive, NPC1 prom act inactive, Rab9 prom act inactive and ELG1 genotox inactive.
For COc1ccc(-c2cn(Cc3ccc(C(=O)c4ccccc4)cc3)nn2)cc1 the results were ELG1 DNA repair inconclusive, FLuc modulator 11µM, NPC1 prom act inconclusive, Rab9 prom act inconclusive, ELG1 genotox 18µM and Cell viab unstim inconclusive.
Screening COc1ccccc1/C=C/c1nc2ccccc2o1 returned Cell viab unstim inactive.
Screening COc1ccc(C(=O)OCC#CCSc2nnc(-c3cccc4ccccc34)o2)cc1 returned ELG1 DNA repair inactive, FLuc modulator inactive, NPC1 prom act inactive, Rab9 prom act inactive and ELG1 genotox inactive.
O=C(CSc1nnc(Cc2ccccc2)o1)Nc1ccc(Br)cn1 was read as ELG1 DNA repair inactive, SMN2 splice up inactive, FLuc modulator inactive, NPC1 prom act inactive, Rab9 prom act inactive, ELG1 genotox inactive, ELG1 FLuc counter inactive, Cell viab unstim inactive and FLuc biochem inactive.
For Cn1c(=O)c2c(nc(NC(Cc3ccccc3)C(=O)O)n2Cc2ccccc2)n(C)c1=O (stereo unspecified) the results were ELG1 DNA repair inactive, SMN2 splice up inactive, FLuc modulator inactive, NPC1 prom act inactive, Rab9 prom act inactive, ELG1 genotox inactive, ELG1 FLuc counter inactive, ELG1-Luc inh inconclusive, ELG1-Luc MMS inactive, ELG1 5-FU inactive, ELG1 MMS viab inactive, Cell viab unstim inactive and FLuc biochem inactive.
Screening CCOc1ccccc1NC(=O)CSc1nnc2[nH]c(=O)cc(C)n12 returned FLuc modulator inactive.
COc1ccc(CN2CCN(CC(=O)Nc3ccccc3C(=O)NC3CC3)CC2)cc1F was read as ELG1 DNA repair 2.59µM, FLuc modulator inactive, NPC1 prom act inactive, Rab9 prom act inactive, ELG1 genotox inactive, ELG1-Luc inh 7.05µM, ELG1-Luc MMS inconclusive, ELG1 5-FU inconclusive, ELG1 MMS viab inactive and Cell viab unstim inactive.
`Cc1c(CC(=O)N2CCN(C(=O)C3COc4ccccc4O3)CC2)c(=O)oc2c(C)c(O)ccc12` (stereo unspecified) gave ELG1 DNA repair 0.58µM, FLuc modulator inactive, NPC1 prom act inactive, Rab9 prom act inactive, ELG1 genotox inactive, ELG1 FLuc counter inactive, ELG1-Luc inh 4µM, ELG1-Luc MMS inconclusive, ELG1 5-FU inconclusive, ELG1 MMS viab inactive, Cell viab unstim inconclusive and FLuc biochem inactive.
For CCCN(CCC)c1ncnc2nc[nH]c12 the results were ELG1 DNA repair 1.6µM, SMN2 splice up inactive, FLuc modulator inactive, NPC1 prom act inactive, Rab9 prom act inactive, ELG1 genotox inactive, ELG1-Luc inh 4.4µM, ELG1-Luc MMS inconclusive, ELG1 5-FU inactive, ELG1 MMS viab inactive and Cell viab unstim inactive.
